D3 ag = activates the human D3 dopamine receptor; P35462; D3R DiscoveRx beta-arrestin cells, luminescence, 90 min; max activation, %; 410,000 tested, 0.58% active; AID 652048; in the data active = max activation above about 30%; also: 0% is about no effect
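Cells at 1500/well, incubated overnight, then treated with pinned compounds (dopamine as control) for 90 min at 37 degrees C. DiscoveRx reagent added for 30 - 60 minutes at room temperature; luminescence read.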
Integrin act MD = activates integrin-mediated alleviation for muscular dystrophy. alpha7betagal myoblasts, beta-gal FDG fluorescence, 48 h. Potency, µM (top dose mostly 38.3 µM), for the others: at the top dose activation, most hits filed as activators. 350,000 tested, 0.064% active. AID 624291;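 also: potency is read from the fitted curve at half-maximal effect; 100% = response of the positive control SU9516; nearly all actives have a fitted effect of over 60% in size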
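alpha7betagal+/- myoblasts (passage 13, 250/well) treated 48 h at 37C with compounds at 1:260 dilution of DMSO stock. Lysed, then beta-galactosidase activity read as FDG fluorescence (ex 480/em 540) after 30 min, with pre-read for autofluorescence.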
CBFb-RUNX1 inh = inhibitors of human CBF-beta and RUNX1 interaction; 230,000 tested, under 10 active; Q01196+Q13951; AlphaScreen CBFb-His/RUNX1-biotin binding, biochemical; AID 1477; Potency, µM (titrated, usually from 59.8 µM), inactives show at the top dose activity, negative = inhibition, usual class: inhibitors; also: % of control where 0% means no effect
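Inhibition was taken as any reduction in AlphaScreen signal from the CBF-beta–RUNX1 pair (His and biotin tags, 30 nM each), measured after compound (15 min) and bead (90 min) incubations at room temperature.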
MBNL1-CUG inh = MBNL1-poly(CUG) RNA binding inhibition; 280,000 tested, 0.036% active; TR-FRET MBNL1-His/biotin-(CUG)12 binding, 665/545 ratio; AID 2675; Potency, µM (doses to about 57.5 µM), inactives show at the highest dose activity change, negative = inhibition, actives largely listed as inhibitors; Q9NR56; active = well fitted inhibition curve with a large enough effect in the signal ratio, with a control signal flat, not every such curve was filed as active; inconclusive = small, poorly fitted or top-dose-only effect, or effect the other way, or a change in a side signal; inactive = no such curve, though single readings can be large or run the other way; the % refers to the signal ratio; also: potency is read from the fitted curve at half-maximal effect; % is scaled to controls: 0 for no effect and ±100 for the full control effect
Target sequence (Q9NR56 whole entry, looked up): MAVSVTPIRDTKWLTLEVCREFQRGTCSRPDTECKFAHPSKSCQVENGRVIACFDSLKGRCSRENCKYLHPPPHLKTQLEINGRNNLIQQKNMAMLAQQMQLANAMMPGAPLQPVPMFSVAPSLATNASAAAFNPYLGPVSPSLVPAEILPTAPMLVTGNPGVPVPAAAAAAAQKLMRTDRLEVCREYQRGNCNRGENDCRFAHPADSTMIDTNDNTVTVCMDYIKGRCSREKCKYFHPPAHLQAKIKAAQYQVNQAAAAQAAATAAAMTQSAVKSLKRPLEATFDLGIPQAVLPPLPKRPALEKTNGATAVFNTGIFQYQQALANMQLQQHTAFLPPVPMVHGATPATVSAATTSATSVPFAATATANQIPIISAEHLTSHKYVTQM
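Inhibition of protein-RNA binding appears as loss of TR-FRET between terbium anti-His antibody on MBNL1-His and streptavidin-XL665 on biotin-(CUG)12. Activity is normalized to buffer-only and uninhibited-complex controls.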
D3 antag = D3 dopamine receptor (human) antagonism; P35462; D3R cells, DiscoveRx beta-arrestin luminescence, antagonist mode; stronger effect = lower value; max response, negative = inhibition, %; 360,000 tested, 2.5% active; AID 652054; in the data active = max response below about -50%; inconclusive = no clear call, values can overlap the other calls; also: % is scaled to controls: 0 for no effect and ±100 for the full control effect
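Cells plated overnight at 1500 cells/well, then exposed to library compounds with dopamine controls for 90 minutes at 37 degrees C. DiscoveRx reagent added for 30–60 minutes at room temperature; luminescence read, quantitative HTS format.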
PTHR1 ag = PTHR1 (human) receptor agonism; Q03431; HEK293 GP2 PTHR1 cells, GloSensor cAMP luminescence, 1 h; Potency, µM (series often up to 115 µM), for the others: at the highest dose activation, hits mostly activators; 410,000 tested, 0.075% active; AID 743266; also: potency is read from the fitted curve at half-maximal effect; nearly all actives have a fitted effect of over 55% in size
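HEK-293-derived GP2 cells expressing PTHR1 and a GloSensor cAMP reporter, 3,000/well, plated overnight, given luciferin plus IBMX (each 0.5 mM as added) for 1 h at 37 °C, then compound for 1 h at 37 °C. Luminescence was read after 15 min at room temperature.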
* marks the source's active call; other numbers are inactive results; i = inactive; u = inconclusive; x = not tested or not shown; [ ] = dose if it differs, or a comment. An excerpt weighted towards active compounds, which were near 2.8% of everything screened. Unless noted, calls follow the shape of the dose curve; as a rule, active = well fitted curve in the direction sought with a large enough effect; inconclusive = small, poorly fitted or top-dose-only effect, or another doubt; inactive = no such curve, though single readings can be large; an effect the other way counts as inactive or inconclusive.

SMILES	D3 ag	Integrin act MD	CBFb-RUNX1 inh	MBNL1-CUG inh	D3 antag	PTHR1 ag
COc1ccc(CCN2C(=O)NC(NS(=O)(=O)c3ccccc3)(C(F)(F)F)C2=O)cc1OC (stereo not drawn)	3	6%	x	0%	-17	i
Cn1c(C(=O)NCCCN2CCN(c3ccc(F)cc3)CC2)cc2c(=O)n(C)c3ccccc3c21	-14	26%	x	x	-84*	-12%
O=C(C1CCN(S(=O)(=O)c2cnc[nH]2)CC1)N1CCn2c1nc1ccccc12	-36	-45%	3%	9%	-118*	12%[57.5 µM]
CCOC(=O)C1=C(C)N(Cc2ccccc2)C(=O)NC1c1ccccc1OS(=O)(=O)c1ccccc1[N+](=O)[O-] (stereo not drawn)	46*	-12%	x	x	0	-44%
COc1ccc(OCC(=O)NNC(=O)C2CCN(c3ncnc4sc(C)c(C)c34)CC2)cc1	2	-4%	x	x	4	-70%
CC1CC(C)(C)Nc2ccc(N=O)cc21 (stereo not drawn)	-12	-12%	-18%	u	-84*	-67%
C=C(CCC(=O)c1ccccc1)C(=O)c1ccccc1	-14	-49%	-2%	-2%	-54*	-26%
O=C(NCC(c1ccco1)N1CCN(c2ccccc2F)CC1)C(=O)NC1CC1 (stereo not drawn)	7	21%	x	x	2	-18%
O=C(CCN1CCN(c2ccccc2)CC1)Nc1ccc(Cl)cc1	21	4%	-2%	-17%	-62*	-5%
Cc1cc2c(cc1S(=O)(=O)N(C)CC(=O)Nc1cccc(C#N)c1)OCC(=O)N2	-1	x	x	x	x	i
CCCCN1CCC(CN2C(=O)C(=O)NC[C@@H]2Cc2ccccc2)CC1	-25	0%	x	x	-20	3%
CC(CNCC1CCCO1)COc1cccc2ccccc12 (stereo not drawn)	-11	-45%	12%	-2%	-21	-35%[57.5 µM]
CCC(=O)Nc1cc(NC(=O)CSc2ncc(-c3ccc(F)cc3)n2Cc2ccco2)ccc1C	1	18%	-15%	-2%	-60*	-2%
COc1ccc(NC(=S)NC(NC(=O)C(C)C)C(Cl)(Cl)Cl)c([N+](=O)[O-])c1 (stereo not drawn)	-1	5%	3%	u	-69*	i
Cc1ccc(NC2=C(NC(=O)c3ccccc3)C(=O)c3ccccc3C2=O)cc1Cl	7	-38%	x	u	9	-11%
OC[C@@H]1CN(CCN2CCOCC2)C[C@H](n2cnc3c(NC4CCCC4)ncnc32)O1	-10	x	x	x	-51*	-21%
c1cnc2cc3c(cc2n1)[C@@H]1CNC[C@H]3C1	4	x	x	x	x	x
CCOc1ccc(S(=O)(=O)Nc2cc(Cl)ccc2O)cc1	3	17%	9%	0%	1	-11%
Cc1cc(-n2c(=O)[nH]c(=O)n(C)c2=O)ccc1Oc1ccc(S(=O)(=O)C(F)(F)F)cc1	-18	x	x	x	x	x
CC[C@@H](C)CCCCC(=O)N[C@@H](CCNCS(=O)(=O)O)C(=O)N[C@H](C(=O)N[C@@H](CCNCS(=O)(=O)O)C(=O)N[C@H]1CCNC(=O)[C@H]([C@@H](C)O)NC(=O)[C@H](CCNCS(=O)(=O)O)NC(=O)[C@H](CCNCS(=O)(=O)O)NC(=O)[C@H](CC(C)C)NC(=O)[C@@H](CC(C)C)NC(=O)[C@H](CCNCS(=O)(=O)O)NC1=O)[C@@H](C)O	6	x	x	x	x	x
C#C[C@]1(O)CC[C@H]2[C@@H]3CCC4=CC(=O)CC[C@@H]4[C@H]3C(=C)C[C@@]21CC	-8	x	x	x	x	x
O=C(CSc1ccc(Cl)cc1)N1CCN(c2ncc(C(F)(F)F)cc2Cl)CC1	15	7%	21%	-9%	10	20%[57.5 µM]
COc1ccc(C2=NOC(Cn3nc(-c4ccccc4)cc3C(=O)NCc3cccc(Br)c3)C2)cc1 (stereo not drawn)	34*	-29%	x	x	33	-21%
CCOc1ccc(S(=O)(=O)Nc2cccc(C(=O)NCC(c3ccco3)N(C)C)c2)cc1 (stereo not drawn)	-33	15%	x	x	-56*	24%
CCc1ccccc1OCC(=O)NNCC(=O)Nc1cccc(C#N)c1	-4	-27%	x	x	u	-7%
CCC(C(=O)Nc1ccc(C(=O)OC)cc1)n1c(=O)c(-c2ccccc2NC(C)=O)nc2ccccc21 (stereo not drawn)	-13	x	x	x	x	u
COc1cc(OC)c2ccc(=O)oc2c1C(CCN1CCCC(C)C1)c1ccc(N(C)C)cc1 (stereo not drawn)	-62	8%	u	u	-60*	i
Cc1cc(C)c2c(=O)[nH]c(SCc3ccccc3C)nc2n1	-4	17%	19%	36%	-66*	-10%

Screens from PubChem.
